Where “and” joins values, the source holds several entries; their conditions need not be identical. Identical values can stand only once. Inconclusive results are not listed. Calls of active or inactive are those of the source. Unless noted, calls come from the whole dose curve; as a rule, active = well fitted curve in the direction sought with a large enough effect; inconclusive = small, poorly fitted or top-dose-only effect, or another doubt; inactive = no such curve, though single readings can be large; an effect the other way counts as inactive or inconclusive.

A short description of assay [1]: Primary qHTS for inhibitors of nuclear receptor binding SET domain protein 2 (NSD2) in an isogenic RCH-ACV NSD2 p.E1099K mutant (9B) (AID 1645876). Note: nearly all actives have a fitted effect of over 70% in size. Note: potency is the fitted concentration of half-maximal effect. For orientation: Quantitative high-throughput screening tests each substance at several concentrations.
Assay [2] concerns the target Cytochrome P450 2C9 (Homo sapiens) (UniProt P11712). Put plainly: Cytochrome P450 family 2 subfamily C member 9 (CYP2C9) small molecule antagonists: luciferase biochemical (cell-free) qHTS assay (AID 1645842; active = well fitted curve in the direction sought with a large enough effect in the repeat runs; an effect the other way counts as inactive or inconclusive; note: nearly all actives have a fitted effect of over 55% in size; note: potency is the fitted concentration of half-maximal effect). Put shortly:
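P450-Glo CYP2C9 system: proluciferin substrate with enzyme in mix containing 0.4% BSA, 10 min at room temperature, then NADPH regeneration solution added and incubated 1 h at 37C. Detection reagent stopped reaction; luminescence read after 20 min as RLU.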

Assay [3] in a line: Primary qHTS for inhibitors of nuclear receptor binding SET domain protein 2 (NSD2) in an RCH-ACV wild type WT cells (2C) (AID 1645877). Note: nearly all actives have a fitted effect of over 70% in size. Note: potency is the fitted concentration of half-maximal effect.
The target of the next assay is Papain (Carica papaya) (UniProt P00784). Put plainly: Primary qHTS assay for inhibitors of the protease papain (AID 1645873).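 Note: papain turnover of Z-FR-AMC read as the AMC fluorescence gain over 10 min; series mostly up to about 50 µM.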
Chain of Papain (Carica papaya) (P00784 whole entry, looked up): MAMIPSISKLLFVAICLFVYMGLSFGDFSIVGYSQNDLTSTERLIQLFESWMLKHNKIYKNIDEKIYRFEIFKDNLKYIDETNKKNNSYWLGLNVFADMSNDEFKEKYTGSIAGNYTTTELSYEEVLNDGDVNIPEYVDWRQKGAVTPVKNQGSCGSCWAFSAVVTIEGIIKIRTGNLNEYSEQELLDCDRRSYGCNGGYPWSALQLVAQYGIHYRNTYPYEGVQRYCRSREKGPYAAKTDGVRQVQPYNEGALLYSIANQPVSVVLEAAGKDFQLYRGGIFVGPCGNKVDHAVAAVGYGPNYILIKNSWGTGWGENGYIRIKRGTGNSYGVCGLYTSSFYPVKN
The target of assay [4] is N-terminal Xaa-Pro-Lys N-methyltransferase 1 (Homo sapiens) (UniProt Q9BV86). The assay can be described thus: Confirmatory qHTS for Inhibitors of N-terminal methyltransferase 1 (NTMT1): MTaseGlo Assay (AID 1645874). Note: nearly all actives have a fitted effect of over 65% in size. Note: potency is the fitted concentration of half-maximal effect. Put shortly:
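Inhibition was derived from luminescence after SAH-to-ATP conversion, scaled between no-enzyme and DMSO wells, then fitted by 4-parameter Hill. Conditions: 125 nM NTMT1, 100 uM SAM, 1 uM SPKRIA, 30 min RT.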

Chain of Cytochrome P450 2C9 (Homo sapiens) (P11712 whole entry, looked up): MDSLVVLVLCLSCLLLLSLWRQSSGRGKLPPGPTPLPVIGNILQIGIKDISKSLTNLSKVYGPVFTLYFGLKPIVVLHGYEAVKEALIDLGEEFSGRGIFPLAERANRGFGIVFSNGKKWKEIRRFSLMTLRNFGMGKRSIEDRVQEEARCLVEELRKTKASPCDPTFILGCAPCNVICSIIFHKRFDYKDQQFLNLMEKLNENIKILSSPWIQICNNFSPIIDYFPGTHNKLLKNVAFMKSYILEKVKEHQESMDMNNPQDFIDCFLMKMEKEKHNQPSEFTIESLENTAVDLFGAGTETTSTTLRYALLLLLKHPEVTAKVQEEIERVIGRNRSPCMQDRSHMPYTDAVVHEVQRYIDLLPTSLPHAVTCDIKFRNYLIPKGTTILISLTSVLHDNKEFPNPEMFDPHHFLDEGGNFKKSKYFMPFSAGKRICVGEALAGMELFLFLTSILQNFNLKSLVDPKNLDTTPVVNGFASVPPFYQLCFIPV
Chain of N-terminal Xaa-Pro-Lys N-methyltransferase 1 (Homo sapiens) (Q9BV86 whole entry, looked up): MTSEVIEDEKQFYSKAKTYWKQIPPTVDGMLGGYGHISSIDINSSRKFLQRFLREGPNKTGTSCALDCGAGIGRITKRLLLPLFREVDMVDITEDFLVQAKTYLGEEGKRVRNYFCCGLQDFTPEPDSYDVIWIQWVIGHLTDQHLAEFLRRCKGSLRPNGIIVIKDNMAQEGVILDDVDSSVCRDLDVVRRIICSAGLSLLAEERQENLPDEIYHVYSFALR

Turning to `Cc1ccn(-c2ccc(-c3ncco3)cc2)c(=O)c1-c1ccc2nc(N)ncc2c1`, the Potency in assay [1] was 5.9 µM (active).
In the case of `CC(C)(C)NC(=O)Nc1cccc(Nc2ncc(F)c(NC(C)(C)CO)n2)c1`, the Potency in assay [2] was 23.9 µM (active); in assay [1] it was 5.78 µM (active); in assay [3] it was 2.63 µM (active).
Turning to `CC(C)C(=O)Nc1ncc(-c2cc(C(F)F)nn2-c2c(Cl)cccc2Cl)s1`, the Potency was 5.35 µM (active) in assay [2], 23 µM (active) in assay [1] and 23 µM (active) in assay [3].
As to `COc1ccc(Cc2nccc3cc(OC)c(OC)cc23)cc1OC`, in the assay with Papain (Carica papaya), the outcome was inactive.
As to `O=C1NC(=O)C(c2ccccc2)(c2ccccc2)N1`, the compound was classed as inactive in the assay with Papain (Carica papaya). Besides, the Potency result in assay [1] and in assay [3] was “inactive” each time.
As to `COCCOc1nc(-c2ccc(Cl)c(Cl)c2)n(-c2ccc(NC(=O)CCl)cc2)n1`, the Potency in assay [2] was 4.77 µM (active); in assay [1] it was 1.48 µM (active); in assay [3] it was 1.32 µM (active).
For the compound `COc1cc(Nc2ncc(F)c(Nc3ccc4c(n3)NC(=O)C(C)(C)O4)n2)cc(OC)c1OC`, the Potency entry in assay [4] is “inactive”. Further, the Potency in assay [1] is 817 nM (active) and 4.61 µM (active); in assay [3], 1.03 µM (active) and 5.17 µM (active).
Consider `O=C(O)Cc1cccc2ccccc12`, for which the Potency entry in assay [2], in assay [1] and in assay [3] was “inactive” throughout.
Turning to `CC(C)(C)c1cc(C(=O)O)c(NC(=O)Nc2ccc3[nH]ncc3c2)s1`, in assay [2], the Potency is 0.477 µM (active). Moreover, the Potency entry in assay [1] and in assay [3] was “inactive” each time.
Take `Cc1nc(N)sc1-c1ccnc(Nc2ccc(N3CCOCC3)cc2)n1`: the Potency is 6.01 µM (active) in assay [2]; 409 nM (active) and 590 nM (active) in assay [1]; 459 nM (active) and 468 nM (active) in assay [3].
With `CC/C(=C(\c1ccccc1)c1ccc(OCCN(C)C)cc1)c1ccccc1`, the outcome in the assay with Papain (Carica papaya) was inactive. Moreover, the Potency result in assay [1] was “inactive”. Also, the Potency in assay [3] was 17.1 µM (active).
`O=C(Nc1ccccc1-c1cn2c(CN3CCNCC3)csc2n1)c1cnc2ccccc2n1`: the Potency in assay [4] is 33.9 µM (active); in assay [1] it was 20.5 µM (active) and 7.42 µM (active); in assay [3], 4.09 µM (active) and 6.61 µM (active).
Regarding `CC(=O)O[C@]1(C(C)=O)CC[C@H]2[C@@H]3C=C(Cl)C4=CC(=O)[C@@H]5C[C@@H]5[C@]4(C)[C@H]3CC[C@@]21C`, in assay [2], the Potency is 9.77 µM (active). For the same compound, in assay [3], the Potency entry was “inactive”.
Take `CCCNC(=O)NS(=O)(=O)c1ccc(Cl)cc1`: the outcome with Papain (Carica papaya) was inactive. Further, the Potency result in assay [1] and in assay [3] was “inactive” each time.
Turning to `Clc1ccc(C(c2ccc(Cl)cc2)n2cc[n+](CC(OCc3ccc(Cl)cc3Cl)c3ccc(Cl)cc3Cl)c2)cc1` (stereo unspecified), the outcome in the assay with Papain (Carica papaya) was inactive. The Potency in assay [1] and in assay [3] was 5.25 µM (active) throughout.
Regarding `Cc1cnc(C(=O)O)c[n+]1[O-]`, the Potency entry in assay [2], in assay [1] and in assay [3] was “inactive” throughout.
In the case of `COc1cc(N2CCC(N3CCN(C)CC3)CC2)ccc1Nc1ncnc(Nc2ccccc2S(=O)(=O)C(C)C)n1`, in assay [2], the Potency entry was “inactive”. The Potency in assay [1] was 6.49 µM (active) and 9.34 µM (active); in assay [3], 18.4 µM (active) and 10.5 µM (active).
With `CCS(=O)(=O)N1CC(CC#N)(n2cc(-c3ncnc4[nH]ccc34)cn2)C1`, in assay [2], the Potency result is “inactive”. Besides, the Potency in assay [1] was 18.6 µM (active); in assay [3], 16.6 µM (active).
Consider `CC(=O)c1ccc(S(=O)(=O)NC(=O)NC2CCCCC2)cc1`, for which, in the assay with Papain (Carica papaya), the outcome was inactive. Besides, the Potency result in assay [1] and in assay [3] was “inactive” each time.
Consider `N#C[C@H]1C[C@H]2C[C@@H]2N1C(=O)[C@@H](N)C12CC3CC(CC(O)(C3)C1)C2`, for which the Potency entry in assay [2] and in assay [3] was “inactive” in each case.
Regarding `O=c1c(O)c(-c2ccc(O)cc2)oc2cc(O)cc(O)c12`, in assay [1], the Potency is 23.5 µM (active).
`CC(=O)Nc1ccc([C@H](C)C(=O)Nc2ncc(C(C)C)s2)cc1`: the Potency in assay [1] was 2.63 µM (active); in assay [3], 2.35 µM (active).
For the compound `CC(C)n1nc(-c2ccc3oc(N)nc3c2)c2c(N)ncnc21`, the Potency in assay [1] is 36.5 nM (active) and 29.5 nM (active); in assay [3], 36.5 nM (active) and 33.2 nM (active).
For `Oc1ccc(C2CCN(c3ccnc4ccccc34)CC2)cc1O`, the Potency in assay [1] was 13.2 µM (active); in assay [3], 11.8 µM (active).
Taken in the same sequence, the figures for `CC(C)C(=O)Oc1ccc(CO)cc1[C@H](CCN(C(C)C)C(C)C)c1ccccc1` were “inactive” and “inactive”.
Taken in the same sequence, the figures for `O=C(Nc1cc(Cl)cc2c1[nH]c1cnccc12)c1cccnc1` were “inactive” and “inactive”.
Taken in the same sequence, the figures for `COc1ccc2cccc(CCNC(C)=O)c2c1` were “inactive” and “inactive”.
In the case of `CC(C)C(C)C=CC(C)C1CCC2C3=CC=C4CC(O)CCC4(C)C3CCC21C` (stereo unspecified), the Potency entry in assay [1] and in assay [3] was “inactive” throughout.
Take `CN(C)Cc1cccc(N=C(c2ccccc2)c2c(O)[nH]c3cc(C(=O)N(C)C)ccc23)c1`: the Potency was 16.6 µM (active) in assay [1] and 14.8 µM (active) in assay [3].

The record behind these values is PubChem BioAssay (NCATS).
